Screening data as filed in PubChem BioAssay.
Only a selection was taken, and hits are over-represented in it overall.
BL2 CD40 inh = CD40 pathway inhibition in BL2 cells; BL2 NF-kB luciferase reporter, CD40L-induced, 4 h; inhibition, % at 10 µM; actives 0.94% (n = 83,000); AID 1053188;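 active means mean inhibition of at least 50% with a set share of replicates also reaching that level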;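 further: 0% = neutral control wells and 100% = IKK inhibitor VII at 50 µM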
Numbers without * were called inactive; ! = not active in a repeat; [ ] = remark or other dose.

SMILES	BL2 CD40 inh
O=C(c1cccc(OCc2ccccc2)c1)N1CCOCC1	-8
CC(C)C1CC(N(C)C)=CC(=S)N1 (stereo unspecified)	30*
C[C@@H]1CN(C)C(=O)c2cccc(N(C)C)c2O[C@H]1CN(C)C(=O)OC(C)(C)C	4
C/C=C/c1ccc([C@H]2[C@@H](CO)N(C(=O)Cc3cccnc3)[C@@H]2CNC(C)=O)cc1	3
C[C@@H]1CN([C@H](C)CO)C(=O)c2c(c3ccccc3n2C)-c2ccccc2CO[C@H]1CN(C)Cc1ccc(C(F)(F)F)cc1	16
CNC(=O)Nc1ccc(S(N)(=O)=O)cc1	10
C[C@@H]1CN([C@@H](C)CO)C(=O)c2c(c3ccccc3n2C)-c2ccccc2CO[C@H]1CN(C)C	-2[25 µM]
O=[N+]([O-])c1ccc(CS(=O)c2ccccc2)cc1 (stereo unspecified)	-6
COc1ccccc1N(CC(=O)N(CC(C)C)CC(C)C)S(=O)(=O)c1cccs1	14
CCSC1=NC(C)(C)C=C(C)N1	7
c1ccc2c(c1)Sc1ccccc1-n1cnnc1-2	1
CO[C@@H]1CN(C)C(=O)c2cc(NC(=O)c3cc(C)on3)ccc2OC[C@H](C)N(C(=O)C2CC2)C[C@@H]1C	2
Cc1noc(C)c1S(=O)(=O)Nc1ccc2c(c1)C(=O)N([C@H](C)CO)C[C@@H](C)[C@H](CN(C)C(=O)Nc1cccc3ccccc13)OCCCC[C@@H](C)O2	75*[25 µM]
N#Cc1cccc(-c2ccc(C3[C@@H]4CN(C(=O)C5CC5)C[C@H]3N4)cc2)c1 (stereo partly specified)	76*!
Oc1[nH]c2ccccc2c1N=Nc1ccccc1	-73
O=C(NCC[C@H]1CC[C@@H](NS(=O)(=O)Cc2ccccc2)[C@@H](CO)O1)C1CCCCC1	-6[25 µM]
O=C(C1CC1)N1C[C@@H]2N[C@H](C1)C2c1ccc(-c2ccccc2F)cc1 (stereo partly specified)	83*!
COC(=O)c1ccc(CSc2cc(C)c3ccccc3n2)o1	66*
N#C[C@H]1[C@@H](c2ccc(C#Cc3ccc(F)cc3)cc2)[C@H](CO)N1C(=O)C1CCCC1	15
Cc1ccc(S(=O)(=O)N[C@@H]2CC[C@@H](CCn3cc(C4CCCC4)nn3)O[C@H]2CO)cc1	2
O=S(=O)(c1cccs1)N1CCCCN2[C@H](CO)[C@H](c3ccc(/C=C/c4ccccc4)cc3)[C@H]2C1	14[25 µM]
CCCCCC(=O)Nc1cccc2ccccc12	-13
CN(C)c1ccc(NC(=O)c2ccc3nc[nH]c3c2)cc1	-59
COc1ccc(C#Cc2ccc([C@H]3[C@@H](CO)N4CCCCN(C(=O)Nc5cccc(F)c5)C[C@H]34)cc2)cc1	22[25 µM]
O=C(OCC(=O)N1CCN(c2ccccc2)CC1)c1ccccc1NCCO	35*
SMILES	BL2 CD40 inh
Cc1ccc(-c2cc(C(=O)N3CCCC(C(F)(F)F)C3)c3ccccc3n2)o1 (stereo unspecified)	105*
O=C(/C=C/c1ccccc1)CC(O)(c1ccccc1)C(F)(F)C(F)F (stereo unspecified)	56*
O=C(COC(=O)c1ccccc1[N+](=O)[O-])c1ccc(C2CCCCC2)cc1	91*
Cc1ccc(-c2ccc3c(c2)O[C@@H](CN(C)Cc2cncnc2)[C@H](C)CN([C@@H](C)CO)S3(=O)=O)cc1	3[25 µM]
C[C@@H]1CN([C@@H](C)CO)C(=O)c2cc(NS(=O)(=O)c3cccs3)ccc2O[C@@H]1CN(C)Cc1ccc(C(=O)O)cc1	2[25 µM]
CN1c2ccc(Br)cc2[C@@H]2[C@@H](CCN2C(=O)c2ccc(F)cc2)[C@@H]1CO	-4[25 µM]
COc1ccc(CNn2c(-c3cccc(C)c3)nc3ccccc3c2=O)cc1OC	-9
CC(C)NC(=O)N1[C@H](CO)[C@@H](c2ccc(C#CC3CCCCC3)cc2)[C@@H]1C#N	19
C[C@H]1CN([C@@H](C)CO)C(=O)CCCn2nncc2CO[C@H]1CN(C)C(=O)c1ccc2ccn(C)c2c1	5[25 µM]
COc1ccc(-c2cc(C(=O)N3CCCC3)c3ccccc3n2)cc1	-57
CO[C@@H](CN(C)C(=O)c1cc(Cl)cc(Cl)c1)[C@@H](C)CN(C(=O)Nc1ccc(F)cc1)[C@@H](C)CO	7[25 µM]
COc1ccc([C@@H]2CC=CC[C@@H](C)Oc3ccccc3C(=O)N(C)[C@H](C(C)C)C(=O)N2)c(OC)c1 (mixture of isomers)	8[25 µM]
COc1ccc(CN(C)C[C@H]2Oc3ccc(NC(=O)Nc4c(C)noc4C)cc3C(=O)N([C@H](C)CO)C[C@H]2C)cc1	-7[25 µM]
O=C([C@H]1[C@H](CO)[C@H]2Cn3c(cccc3=O)[C@H]2N1C(=O)CC1CC1)N1CCc2ccccc2C1	-8[25 µM]
O=C1CC(c2ccc3c(c2)OCO3)Sc2nc3ccccc3n21 (stereo unspecified)	60*
CC=Cc1ccc2n(c1=O)C[C@H]1[C@H](CO)[C@@H](C(=O)N(C)C)[C@@H]2N1CCc1ccccc1 (mixture of isomers)	-11[25 µM]
c1ccc(Cn2nnc3c(N4CCCC4)ncnc32)cc1	-6
O=C(Nc1ccccc1Cl)N1[C@H](CO)[C@H]2c3ccccc3NC[C@H]21	-7[25 µM]
CCCNC(=O)N1[C@H](CO)[C@H](c2ccc(-c3ccccc3)cc2)[C@H]1CNC(C)=O	-10[25 µM]
Cc1ccc(-c2ccc([C@@H]3[C@H](CO)N4CCCCN(C(=O)c5ccc(F)cc5)C[C@@H]34)cc2)cc1	14
C[C@H](NC(=O)[C@@H]1[C@@H](CO)[C@@H]2Cn3c(cccc3=O)[C@@H]2N1Cc1cccnc1)c1ccccc1	1[25 µM]
O=C1N[C@H](c2ccccc2)COCc2cnnn2CC[C@@H]1Cc1ccc(C(F)(F)F)cc1	9[25 µM]
Cc1nnc(NC(=O)c2ccc(-c3ccc(Cl)cc3)o2)s1	2
COc1ccc(S(=O)(=O)N(C)C[C@@H]2OCCCC[C@@H](C)Oc3ccc(NS(=O)(=O)c4ccc(Cl)cc4)cc3C(=O)N([C@H](C)CO)C[C@@H]2C)cc1	6
N#C[C@H]1[C@H](c2ccccc2-c2ccc(F)cc2)[C@@H](CO)N1C(=O)NC1CCCCC1	30[25 µM]
SMILES	BL2 CD40 inh
CNC[C@H]1Oc2ccc(N(C)C)cc2C(=O)N([C@H](C)CO)C[C@H]1C	2[25 µM]
COc1ccc(S(=O)(=O)N(C)C[C@H]2Oc3ccc(NC(=O)Nc4ccc(C(F)(F)F)cc4)cc3C(=O)N([C@@H](C)CO)C[C@H]2C)cc1	61*[25 µM]
COc1ccc2c3c([nH]c2c1)[C@@H](CO)N(C(=O)Nc1ccc(F)cc1)CC31CN(Cc2cc(F)ccc2F)C1	40[25 µM]
C=CC[n+]1c(/C=C2\C=Cc3cc(C)ccc3N2CC)ccc2ccccc21	65*
Cc1ccc(S(=O)(=O)N2C[C@@H](O)COC[C@@H]3O[C@H](CC(=O)NCc4ccc5c(c4)OCO5)CC[C@H]32)cc1	13[25 µM]
NS(=O)(=O)c1ccc(Sc2nc3ccccc3s2)c([N+](=O)[O-])c1	81*
C[C@@H]1CN([C@@H](C)CO)C(=O)CCCn2cc(nn2)CO[C@@H]1CN(C)Cc1ccc2c(c1)OCCN2C	-8[25 µM]
O=C(Nc1nnc(C2CC2)s1)c1cc2ccccc2o1	-60
COc1ccc2c3c([nH]c2c1)[C@H](CO)N(C(=O)CC1CC1)CC31CN(Cc2cccnc2)C1	-8[25 µM]
COCC(=O)N1[C@H](CN(C)C(=O)c2ccccc2)[C@@H](c2ccccc2)[C@@H]1CO	-5[25 µM]
C/C=C/c1ccc([C@H]2[C@@H](CO)N[C@@H]2CNC(=O)C2CCCC2)cc1	15
C[C@@H]1CN([C@@H](C)CO)C(=O)c2c(c3ccccc3n2C)-c2ccccc2CO[C@@H]1CN(C)Cc1cccc(C(F)(F)F)c1	62*[25 µM]
O=C(c1ccc2c(c1)OCO2)N1C[C@@H]2[C@H](c3ccccc31)[C@@H](CO)N2Cc1ccccc1Cl	11[25 µM]
COc1ccc2c3c(n(C)c2c1)[C@H](CO)N(C(=O)Nc1ccc(F)cc1)CC31CCN(S(=O)(=O)c2cccc(C)c2)CC1	44[25 µM]
COc1cccc(C#Cc2ccc([C@@H]3[C@@H](C#N)N(C(=O)c4ccccn4)[C@@H]3CO)cc2)c1	1[25 µM]
